Consider 30 compounds from PubChem BioAssay AID778 (Sanford-Burnham Center for Chemical Genomics, 2007).

For orientation: inhibition means the drop in the measured response relative to a control, in per cent.

Hit rate of the full screen: of about 96,000 compounds, about 20,000 (21%) were called active.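 Rule for the calls: active = CYP2C19 inhibition above a set limit at 5 µM in the primary screen (cut at about 50% in these data); inactive = the rest.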 The list is a sample of the results.

For this experiment, the target named is Cytochrome P450 2C19 (Homo sapiens) (UniProt P33261). Nature of the experiment: blockers of cytochrome P450 2C19 activity – biochemical, luminescence, ADME assay, primary screen (AID 778).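 Note: plate controls were negative control wells for no effect and 2.5 mM tranylcypromine positive control for full effect.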 As to conditions: CYP2C19 Supersomes, luciferin-H EGE luminescence, 30 min; at 5 µM; active compounds read high.
Chain of Cytochrome P450 2C19 (Homo sapiens) (P33261 whole entry, looked up): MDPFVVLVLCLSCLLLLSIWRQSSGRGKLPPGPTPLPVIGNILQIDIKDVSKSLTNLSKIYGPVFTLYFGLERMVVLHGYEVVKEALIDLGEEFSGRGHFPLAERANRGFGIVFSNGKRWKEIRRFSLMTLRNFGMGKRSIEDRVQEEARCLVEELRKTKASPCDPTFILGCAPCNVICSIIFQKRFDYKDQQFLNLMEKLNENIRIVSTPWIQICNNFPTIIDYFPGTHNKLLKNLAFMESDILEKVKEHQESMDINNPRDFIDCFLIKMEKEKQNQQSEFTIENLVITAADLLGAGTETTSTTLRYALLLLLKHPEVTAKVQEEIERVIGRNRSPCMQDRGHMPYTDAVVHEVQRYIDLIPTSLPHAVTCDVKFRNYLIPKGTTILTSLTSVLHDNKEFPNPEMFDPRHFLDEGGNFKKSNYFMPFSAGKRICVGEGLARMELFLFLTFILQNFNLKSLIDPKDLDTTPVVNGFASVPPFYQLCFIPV
As for `COc1ccc2nc(NC(=O)c3ccc(Br)s3)sc2c1`, the inhibition is 6.2% (inactive). Next, `CCCN1CC=C2C(C#N)=C(N)C(C#N)(C#N)C(c3cc(OC)ccc3OC)C2C1` (stereo not given): 16.6% (inactive). Take `O=C(Nc1ncc2c(n1)-c1ccccc1OC2)c1ccc(Cl)cc1`: the inhibition is 12.7% (inactive). The value for `COc1ccc(CCn2c(NCCCN3CCOCC3)nc3c2c(=O)[nH]c(=O)n3C)cc1` was 25.2% (inactive); that for `COc1ccc(O)c(C=Nc2cc(C)on2)c1` was 1.5% (inactive). In the case of `COc1cc(NS(=O)(=O)c2ccc(N=Cc3c(C)[nH]n(-c4ccccc4)c3=O)cc2)nc(OC)n1`, the inhibition is -18% (inactive). Regarding `CSc1ccc(S(=O)(=O)Nc2cccc(F)c2)cc1`, the inhibition was 99.4% (active). On to `CCOC(=O)C1=C(C)Nc2sc(C(=O)c3ccc(Br)cc3)c(N)c2C1c1ccc(C(=O)OC)cc1` (stereo not given), for which the inhibition is 88.2% (active).

On to `O=C(c1ccc2c(c1)N(Cc1ccc(F)cc1)C(=O)CS2)N1CCOCC1`, for which the inhibition is 23.9% (inactive). The value for `Cc1cc(C)c(C)c(S(=O)(=O)Nc2ccc(O)cc2)c1C` was 50.9% (active); that for `c1cc(-c2nn[nH]n2)ccc1CN1CCCCC1` was -11.4% (inactive); that for `CCNC(=S)N1CCN(C(=O)c2ccco2)CC1` was 5.5% (inactive). Next, `C[C@H](NC(=O)OC(C)(C)C)c1nnc(SCC(N)=O)o1`: 49.9% (inactive); `CCc1cc(=O)oc2cc(C)cc(OC(C)C(=O)O)c12` (stereo not given): -4.4% (inactive); `CC1CCN(CC(=O)c2c[nH]c3ccccc23)CC1`: 12.2% (inactive). The value for `Cc1ccc(-c2nc(C)sc2CC(=O)O)cc1` was 29.8% (inactive); that for `O=C(CCC(=O)N1CCN(S(=O)(=O)c2ccccc2)CC1)NC1CCCc2ccccc21` (stereo not given) was 17.7% (inactive). Regarding `Cc1ccc(NC(=O)N2CCC(C(=O)NCc3ccc(F)cc3)CC2)cc1`, the inhibition was 4.7% (inactive).

As for `COc1ccc2[nH]cc(/C=C(/C#N)S(=O)(=O)c3ccccc3)c2c1`, the inhibition was 99.8% (active).

As to `O=C(CSc1nc2ccccc2o1)N1CCN(c2ccccc2)CC1`, the inhibition is 55.6% (active). The value for `O=C(CSc1nc(C2CC2)nc2ccccc12)Nc1ccc2c(c1)OCCO2` was 19.7% (inactive).

Turning to `COc1ccccc1NC(=O)CSc1nnc(-c2ccoc2C)n1CCc1ccccc1`, the inhibition was 59.8% (active). The value for `COc1ccc(C2OC(=O)CC2C(=O)NC(C)C)cc1` (stereo not given) was 19.5% (inactive); that for `CCOc1ccc(-c2c(C)n([O-])c3c([n+]2=O)CCCC3)cc1` was 9.2% (inactive). Next, `CC(C)CNS(=O)(=O)c1ccc(OCC(=O)Nc2ccc3c(c2)OCO3)c(Cl)c1`: -1% (inactive); `CCn1cc(C(=O)N2CCN(Cc3ccc4c(c3)OCO4)CC2)c2cc(OC)c(OC)cc2c1=O`: 29.5% (inactive). The value for `O=C(c1cccs1)N(C(=O)c1cccs1)c1ccccn1` was 23% (inactive); that for `CCN1CCN(C(=O)c2ccccc2N(C)S(=O)(=O)c2ccc(C)cc2)CC1` was -7.6% (inactive).

Turning to `C/C(=N\c1nc2ccccc2n1C)c1cc(Cl)ccc1O`, the inhibition is -5.8% (inactive). Take `COc1ccc(CCN2C(=O)c3[nH]nc(-c4ccccc4O)c3C2c2ccc(C)cc2)cc1OC` (stereo not given): the inhibition was 21.1% (inactive).
